Assay results: PubChem BioAssay (Tox21)
Records with an inconclusive call do not appear. Entries that show only a call come without a potency. Values without a mark were called inactive. Calls of active or inactive are those of the source. The call rests on the fitted dose curve.

Molecular target: Beta-2 adrenergic receptor (Homo sapiens) (UniProt P07550)
Assay: Adrenergic beta2 receptor (ADRB2) small molecule agonists, cell-based qHTS assay (AID 1963593);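 on activation: CHO cells stably overexpressing human ADRB2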
Method in brief: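 CHO cells stably over-expressing ADRB2 were plated overnight at 37C, then dosed with compounds plus a stimulation mix containing 100uM IBMX and 25uM Ro-20-1724 for 0.5hr at room temperature. cAMP was measured by HTRF competition, 1hr.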
Potency means the concentration at half of the fitted maximal effect.

Chain of Beta-2 adrenergic receptor (Homo sapiens) (P07550 whole entry, looked up): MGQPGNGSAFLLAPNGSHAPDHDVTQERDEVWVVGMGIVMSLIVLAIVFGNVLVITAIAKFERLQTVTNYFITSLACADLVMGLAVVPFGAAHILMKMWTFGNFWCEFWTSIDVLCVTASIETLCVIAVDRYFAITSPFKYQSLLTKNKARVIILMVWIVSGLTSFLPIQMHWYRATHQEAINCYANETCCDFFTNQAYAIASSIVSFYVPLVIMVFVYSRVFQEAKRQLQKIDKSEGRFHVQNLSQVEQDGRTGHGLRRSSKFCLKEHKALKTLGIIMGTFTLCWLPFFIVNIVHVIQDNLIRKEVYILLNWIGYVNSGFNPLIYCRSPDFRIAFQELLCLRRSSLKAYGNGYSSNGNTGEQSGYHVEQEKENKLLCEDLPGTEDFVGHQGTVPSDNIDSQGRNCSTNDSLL

Row | SMILES | Potency | activation
1 | COc1cc(Cl)c(OC)cc1Cl | inactive | –
2 | Cc1c([N+](=O)[O-])cc2c(c1[N+](=O)[O-])C(C)(C)CC2(C)C | inactive | –
3 | NC1CCC(CC2CCC(N)CC2)CC1 (centres undefined) | inactive | –
4 | O=S1(=O)OCCO1 | inactive | –
5 | CC(Oc1cccc(Cl)c1)C(=O)O (centres undefined) | inactive | –
6 | CCCCc1ccc(O)cc1 | inactive | –
7 | O=C1OC(CCN2CCCCC2)OC1(c1ccccc1)c1ccccc1 (centres undefined) | inactive | –
8 | O=C(NC(=O)c1c(F)cccc1F)Nc1cc(Cl)c(F)c(Cl)c1F | inactive | –
9 | CCCCS(=O)(=O)Cl | inactive | –
10 | N#CCCl | inactive | –
11 | COc1ccc(-c2ccccc2)cc1NNC(=O)OC(C)C | inactive | –
12 | CCOC(=O)c1ncn2c1CN(C)C(=O)c1c(I)cccc1-2 | inactive | –
13 | ClCc1cccc(Cl)c1 | inactive | –
14 | NC(=O)C(Cl)Cl | inactive | –
15 | CCCSC(=O)N(CCC)CCC | inactive | –
16 | CC(C)NCC(O)c1ccccc1Cl (centres undefined) | 668 nM (active) | –
17 | COC(=O)C(C)Oc1ccc(Oc2ccc(Cl)cc2Cl)cc1 (centres undefined) | inactive | –
18 | COC1CC(=C(c2cccs2)c2cccs2)C[N+](C)(C)C1 (centres undefined) | inactive | –
19 | Cc1c([N+](=O)[O-])c(C)c([N+](=O)[O-])c(C(C)(C)C)c1[N+](=O)[O-] | inactive | –
20 | CN1C(=O)CN=C(c2ccccc2)c2cc([N+](=O)[O-])ccc21 | inactive | –
21 | CC(C(O)c1ccccc1)N(C)C/C=C/c1ccccc1 (centres undefined) | inactive | –
22 | ClCC(Cl)Cl | inactive | –

Row | SMILES | Potency | activation
23 | CCOC(=O)OC1=C(c2cc(C)ccc2C)C(=O)NC12CCC(OC)CC2 (centres undefined) | inactive | –
24 | ClC=C(Cl)Cl | inactive | –
25 | Cc1cccc(Cc2cnc[nH]2)c1C | inactive | –
26 | O=C(N/N=C/c1ccc([N+](=O)[O-])o1)c1cc([N+](=O)[O-])cc([N+](=O)[O-])c1O | inactive | –
27 | COc1ccc(C(=O)N2CCCC2=O)cc1 | inactive | –
28 | CCCN1CCC[C@@H]2Cc3[nH]ncc3C[C@H]21 | inactive | –
29 | O=c1[nH]oc2c1CCNC2 | inactive | –
30 | CC(=O)OCC1=C(C(=O)O)N2C(=O)[C@@H](N)[C@H]2SC1 | – | 15.1% [at 19 µM]
31 | CCCCOC(C)=O | inactive | –
32 | FC(F)OC(F)(F)C(F)Cl (centres undefined) | inactive | –
33 | Cn1cc(C2=C(c3cn(C4CCN(Cc5ccccn5)CC4)c4ccccc34)C(=O)NC2=O)c2ccccc21 | inactive | –
34 | CC[C@]1(O)CC[C@H]2[C@@H]3CCC4=CCCC[C@@H]4[C@H]3CC[C@@]21C | inactive | –
35 | S=C=Nc1cccc2ccccc12 | inactive | –
36 | CCN[C@@H](C)Cc1ccccc1 | inactive | –
37 | CSSC | inactive | –
38 | CC1=C(C(=O)O)N2C(=O)[C@@H](N)[C@H]2SC1 | – | 0.75% [at 19 µM]
39 | CN=CNc1ccc(C)cc1C | inactive | –
40 | CCC(C(N)=O)N1CCCC1=O (centres undefined) | inactive | –
41 | C[N+](C)(C)CCOC(=O)C(O)(c1ccccc1)c1ccccc1 | inactive | –
42 | SCc1ccco1 | inactive | –
43 | CCOC(=O)NC(C)(C)Cc1ccc(Cl)cc1 | inactive | –
44 | CCC1(c2ccccc2)C(=O)N=C(O)NC1=O (centres undefined) | inactive | –
